# Screens: PubChem, The Scripps Research Institute Molecular Screening Center
# Shown are actives, neighbours in structure and some others; about 3.5% of the full set was active somewhere.
# GPR151 activ: activators of human GPR151. Q8TDV0. PathHunter beta-arrestin GPR151 cells, luminescence. activation, % at 11.2 µM. 1% of 650,000 active. AID 1508602; in the data active = activation above about 4.9%;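 also: 0% = median of compound wells and 100% = cells with positive control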
# Target sequence (Q8TDV0 whole entry, looked up): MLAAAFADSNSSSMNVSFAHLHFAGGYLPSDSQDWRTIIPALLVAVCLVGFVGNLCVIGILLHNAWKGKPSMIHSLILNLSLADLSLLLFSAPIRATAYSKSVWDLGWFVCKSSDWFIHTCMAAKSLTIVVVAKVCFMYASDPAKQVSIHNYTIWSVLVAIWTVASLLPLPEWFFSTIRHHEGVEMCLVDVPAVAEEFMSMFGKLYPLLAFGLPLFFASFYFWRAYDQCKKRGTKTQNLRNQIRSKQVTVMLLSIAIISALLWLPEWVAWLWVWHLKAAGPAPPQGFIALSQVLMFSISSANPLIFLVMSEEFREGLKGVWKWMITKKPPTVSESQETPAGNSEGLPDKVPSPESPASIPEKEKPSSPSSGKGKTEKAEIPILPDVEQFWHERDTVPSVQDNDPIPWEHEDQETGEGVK
# MITF primary: blocks human microphthalmia-associated transcription factor. 0.91% of 650,000 active. AlphaScreen MITF homodimerization, bead proximity signal. inhibition, % at 2.6 µM. O75030; in the data active = inhibition above about 50%;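 also: 0% = vehicle wells with protein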
# TEAD-YAP inh: TEAD-YAP interaction inhibition; inhibition, % at 9.12 µM; 1.4% of 640,000 active; HEK-TIYL cells, TEAD-Gal4/YAP UAS-luciferase luminescence; AID 1259422; in the data active = inhibition above about 32%;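 also: 0% = median of test compound wells and 100% = reference inhibitor wells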
# FBW7 act: activators of human E3 ligase FBW7. AID 1259310. AlphaScreen FBW7–phospho-cyclin E peptide binding, activator screen. normalized activity (activation), % at 26.1 µM. 0.13% of 650,000 active. Q969H0; in the data active = normalized activity above about 1.9%;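 also: purified mutant Fbw7 with reduced substrate affinity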
# MITF inh conf: human MITF inhibition, confirmation; shares compounds with MITF primary; AID 1259372; AlphaScreen MITF homodimerization, biotin/His-MITF beads; 16% of 4,700 active; inhibition, % at 2.6 µM;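 active = inhibition above a cutoff derived from the DMSO control wells, cut at about 28% in these data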;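 also: 0% = MITF dimer wells with DMSO only; inhibitors lower the bead chemiluminescence by keeping MITF from dimerizing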
# AlphaScreen DR: AlphaScreen optical interference, dose response counter-screen; shares compounds with MITF primary; AlphaScreen optical interference counterscreen, cell-free; IC50, µM; 6% of 480 active; AID 1259373; call rule not given here
# AlphaScreen intf2: counter-screen: compounds optically interfering with AlphaScreen; shares compounds with MITF primary; LysRS AlphaScreen counterscreen, signal interference, triplicate; inhibition, % at 2.6 µM; 7.6% of 4,700 active;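 active = inhibition above a cutoff derived from the DMSO control wells, cut at about 30% in these data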
# Starred values were filed as active, the others as inactive; nt = no result shown.
SMILES,GPR151 activ,MITF primary,TEAD-YAP inh,FBW7 act,MITF inh conf,AlphaScreen intf2,others
Cc1ccc2nc3ccc(N4CCCC4)nn3c(=O)c2c1,0,1,-60,0,nt,nt,
CCn1c(C2COc3ccccc3O2)nc2ccc(-c3ccncc3)cc21 (centres undefined),-1,24,-15,0,nt,nt,
Cc1ccc(NC(=O)N2CCCc3ccccc32)cc1,0,-4,-17,0,nt,nt,
O=C(Nc1cc(S(=O)(=O)O)cc2cc(S(=O)(=O)O)cc(O)c12)c1ccccc1,-1,81*,-3,0,60*,10,AlphaScreen DR=>6.5
Cc1cccc(C(=O)Oc2ccc(C)c(C)c2)c1,1,-22,2,0,nt,nt,
COC(=O)c1sc(NC(=O)CN2CCCCC2C)c(C(=O)OC)c1C (centres undefined),3,59*,3,0,1,0,
CC1CCCN(C(=O)C2CCN(Cc3cccc(Cl)c3)CC2)C1 (centres undefined),2,57*,7,1,-1,-5,
CCOC(=O)c1cnc(-n2[nH]c(C)c(Cc3ccccc3)c2=O)[nH]c1=O,1,96*,1,0,87*,100*,
O=C(Nc1ccc(-c2ccc(NC(=O)c3ccc(Cl)cc3)cc2)cc1)c1ccc(Cl)cc1,2,-6,-12,39*,nt,nt,
Cc1cccc(OCC(=O)NCCc2ccc(N3CCCC3)cc2)c1,0,53*,2,-1,-2,-1,
COc1ccc(Nc2cc(C)nc3nc(C)nn23)c(OC)c1,-1,13,8,0,nt,nt,
CC1=C/C(=N\N=C2\NC(=O)C(CC(=O)Nc3ccc(C(=O)O)cc3)S2)CC(C)(C)C1 (centres undefined),-2,68*,-2,0,72*,13,AlphaScreen DR=>6.5
O=[N+]([O-])c1ccccc1CN1CCC(N2CCc3ccccc3C2)CC1,-2,71*,6,0,13,27,
O=C(COc1ccccc1[N+](=O)[O-])Nc1ccccc1Cl,0,18,-49,0,nt,nt,
COC(=O)C(C)CN1CCN(Cc2ccccc2)CC1 (centres undefined),0,78*,-4,0,24,-3,
CN1CCN(CC(=O)Nc2c3c(nc4ccccc24)N(C)CC3)CC1,0,79*,7,0,-8,-3,
COc1cc(CNC2CCCC2)cc(Cl)c1OCC(N)=O,-1,28,-5,0,nt,nt,
COC(=O)CCN(C)Cc1ccc(C(F)(F)F)cc1,0,40,-1,0,nt,nt,
Cc1cccc(C(=O)Nc2c3c(nn2-c2ccc(F)cc2)CSC3)c1,2,53*,-3,0,35*,-3,AlphaScreen DR=>5.5
C/C=C/c1ccc(OCCCNC2CCCC2)c(OC)c1,-1,51*,6,0,-6,1,
CC(=O)Nc1ccc(C2=N/C(=C/c3cccc([N+](=O)[O-])c3)C(=O)O2)cc1,0,58*,-2,0,5,-11,
O=C(Cn1c(=O)oc2cc(Cl)ccc21)NC1CCCc2ccccc21 (centres undefined),0,5,1,0,nt,nt,
Cc1ccc(NC(=O)C(Cc2c[nH]c3ccccc23)NC(=O)OCc2ccccc2)c(C)c1 (centres undefined),1,7,12,0,nt,nt,
O=C(O)c1oc2ccc(Cl)cc2c1-n1cccc1,1,12,2,0,nt,nt,
CNC(=O)C1CCN(C(=O)c2cnn(-c3ccccc3)c2-n2cccc2)CC1,-1,6,-6,0,nt,nt,
Cc1csc(C(C#N)C(=O)COC(=O)c2cc3c(C)nn(-c4ccccc4)c3s2)n1 (centres undefined),-2,-5,-2,0,nt,nt,
